Experimental data reported in PubChem BioAssay AID624417 (National Center for Advancing Translational Sciences (NCATS), 2012).
In all, about 410,000 compounds went through this assay and about 6,400 (1.6%) were called active. About 20% were inconclusive and are not listed. Calls follow the shape of the dose curve; as a rule, active = well fitted inhibition curve with a large enough effect; inconclusive = small, poorly fitted or top-dose-only effect; inactive = no such curve, though single readings can be large or run the other way. The full list was thinned out, with actives kept by preference.

molecular target: Glucagon-like peptide 1 receptor (Homo sapiens) (UniProt P43220); experiment: qHTS of GLP-1 Receptor Inverse Agonists (Inhibition Mode); details: HEK293 GLP-1R CRE-luciferase, luminescence, 24 h; series mostly up to 38.3 µM; activity change, negative = inhibition: at the top concentration; also: nearly all actives have a fitted effect of over 55% in size
Sequence (P43220 whole entry, looked up): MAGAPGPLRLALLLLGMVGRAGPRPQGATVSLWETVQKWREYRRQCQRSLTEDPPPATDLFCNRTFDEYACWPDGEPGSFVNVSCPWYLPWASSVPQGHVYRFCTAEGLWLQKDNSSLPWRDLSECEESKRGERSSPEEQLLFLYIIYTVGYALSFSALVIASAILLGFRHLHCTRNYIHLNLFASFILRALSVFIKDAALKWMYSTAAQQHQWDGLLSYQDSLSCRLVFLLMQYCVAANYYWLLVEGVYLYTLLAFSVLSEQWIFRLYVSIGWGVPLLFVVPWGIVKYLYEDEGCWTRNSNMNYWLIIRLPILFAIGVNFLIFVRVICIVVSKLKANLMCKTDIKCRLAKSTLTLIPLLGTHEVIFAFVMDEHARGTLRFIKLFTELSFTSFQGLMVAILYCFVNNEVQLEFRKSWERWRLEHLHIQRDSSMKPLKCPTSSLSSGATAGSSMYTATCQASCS
Source text: The overall goal of this project was to develop a novel assay for discovering small molecule ligands for class B1 G protein-coupled receptors (GPCRs). Very few agonists (or inverse agonists in inhibition mode) with generally weak activity for this entire group of physiologically important receptors are known to date. To establish proof-of-principle that this critical bottleneck can be overcome with a suitable screening approach, our studies focused on the class B1 receptor for glucagon-like peptide-1 (GLP-1R), a potential therapeutic target for diabetes and neurodegenerative disease. The assay was developed using a cell-based functional readout. Toward this goal, stably transfected HEK293 cell clones were established that co-express (i) a cAMP-responsive luciferase reporter gene, and (ii) constitutively active GLP-1R that upon ligand interaction inhibit (inverse agonists) the luciferase activity. In addition, two control cell lines were developed: (i) one that express only the cAMP-responsive reporter gene to enable initial exclusion of GLP-1R independent effects of candidate probes; and (ii) one with the reported gene cloned with another constitutively active orphan receptor GPR119 to enable exclusion of GLP-1R independent inhibitor effects of candidate inverse agonists. To that end, this assay was optimized for 1536-well format and screened against the MLSMR. […] NIH Molecular Libraries Probe Production Network [MLPCN] NIH Chemical Genomics Center [NCGC] Grant: NS064851 PI Name: Martin Beinborn, Tufts Medical Center
Six ul of cell suspension (200 cells/uL in DMEM + 10% Nu serum + 1% pen-strep) is dispensed in a white solid 1536-well plate. The plates are incubated for 12 hours at 37 deg C at 5% CO2 followed by addition of 23 nL compounds. After 24 hr incubation at 37 deg C and 5% CO2, 3 uL of luciferase assay detection reagent is added. A luminescence read is obtained on the PerkinElmer Viewlux after 12 min incubation at room temperature.
% is scaled to controls: 0 for no effect and ±100 for the full control effect; potency is read from the fitted curve at half-maximal effect.

Structure (SMILES) | Potency | activity change, negative = inhibition
CCC(=O)OC(Cc1ccccc1)(c1ccccc1)C(C)CN(C)C (centres undefined) |  | -4.67% (inactive)
Cc1nc2ccc(N3CCN(C)CC3)cc2nc1C |  | 14.2% (inactive)
Oc1ccc2c3c1OC1[C@H](O)CC[C@@]4(O)[C@@H](C2)N(CC2CC2)CC[C@]314 (some centres undefined) | inactive | 
CC=C(C)C(=O)OC1CCN2CC=C(COC(=O)C(O)(C(C)OC)C(C)(C)O)C12 (centres undefined) |  | 1.04% (inactive)
Cn1cc(/C=C/c2nc3ccccc3c(=O)n2-c2ccccc2)c2ccccc21 |  | -25.5% (inactive)
COc1ccc(NC(=O)c2cn(CCC#N)nc2-c2ccc([N+](=O)[O-])cc2)cc1 |  | 5.82% (inactive)
O=C1NC(=O)C(Cc2ccccc2)C(=O)N1 |  | 24.2% (inactive)
COc1ccc2c(c1)NP(=S)(c1ccccc1)N2 (centres undefined) |  | 40.2% (inactive)
CC(=O)Nc1cc(-c2cccc(CO)c2)cn2c(-c3cccc(C(F)(F)F)c3)cnc12 |  | 33.2% [at 38.3 µM, GLP-1R form is constitutively active] (inactive)
CCN1C(=O)NC(=O)C2(CCCC2)C1=O |  | 18.7% (inactive)
COc1ccc(-c2nn(CCC#N)cc2C(=O)Nc2ccc(C(C)=O)cc2)cc1 |  | 26.7% (inactive)
Cc1ccc(OC(=O)N(C)C[C@@H]2OCc3cnnn3CCCC(=O)N([C@H](C)CO)C[C@@H]2C)cc1 |  | 12.8% (inactive)
O=C1NCN(c2ccccc2)C12CCN(C(c1cccs1)c1nnnn1C1CCCCC1)CC2 (centres undefined) |  | -19.9% (inactive)
COC(=O)C1=C(c2ccc(-c3ccccc3)c(F)c2)C[C@@H]2CC[C@H]1N2C(=O)NCc1ccc(F)cc1 |  | -3.76% (inactive)
CCC1(CC(C)c2ccccc2)C(=O)NC(=O)NC1=O (centres undefined) |  | 12.3% (inactive)
O=c1c2ccccc2nc(/C=C/c2ccco2)n1-c1ccccc1O | 11.2 µM (active) | 
CC12CCC3C(CCC4CC(=O)CCC43C)C1CC(=NO)C2=O (centres undefined) |  | 6.88% (inactive)
COC(=O)C1=C(c2ccccc2OCc2ccccc2)C[C@@H]2CC[C@H]1N2C(=O)NCc1ccc(OC)cc1 |  | -8.58% (inactive)
O=C(CN1CCCCC1)Nc1ccc(Br)cc1C(=O)c1ccccc1Cl | 10 µM [GLP-1R form is constitutively active] (active) | 
COc1ccc(NC(=O)N2Cc3ccccc3-n3nncc3C2)cc1 |  | 17.6% (inactive)

Structure (SMILES) | Potency | activity change, negative = inhibition
CC(=O)C1(O)CCC2C3CCC4=C(Cl)C(=O)CCC4(C)C3CCC21C (centres undefined) |  | -1.41% (inactive)
CCOC(=O)C1(Cc2ccc(Cl)cc2)CCN(C(C)CCn2cccn2)CC1 (centres undefined) | 7.94 µM [GLP-1R form is constitutively active] (active) | 
CC1CCCN1CCC(C(N)=O)(c1ccccc1)c1ccccc1 (centres undefined) |  | 1.28% (inactive)
O=C(NC1CCCCC1)N1Cc2cc(N3CCCCC3)ccc2-n2nncc2C1 |  | 4.72% (inactive)
CCCCOc1ccc(C(=O)N2CC(=O)Nc3ccc(Br)cc3C2c2ccc(F)cc2)cc1 (centres undefined) | 10 µM [GLP-1R form is constitutively active] (active) | 
COC(=O)C1=C(c2ccc(OCc3ccccc3)cc2)C[C@@H]2CC[C@H]1N2C(=O)NCc1ccc(Cl)cc1 |  | 7.75% (inactive)
O=c1c2ccccc2nc(/C=C/c2ccc(F)cc2)n1-c1ccccc1O |  | -19.7% (inactive)
CC12CCC(O)CC1CCC1C2CCC2(C)C(C(=O)CC(O)C(F)(F)F)CCC12 (centres undefined) |  | -25.5% (inactive)
O=c1c2ccccc2nc(CBr)n1-c1ccc(Cl)cc1 |  | 9.46% (inactive)
Cc1ccsc1C(=O)C1CCCN(Cc2ccc(O)cc2)C1 (centres undefined) |  | -8.89% (inactive)
CC(=CCOc1ccc2ccc(=O)oc2c1)C1=CC(=O)C(C)(C)O1 | 2.24 µM (active) | 
CC1=C(C(=O)Nc2ccccc2)SCCO1 |  | 9.26% (inactive)
O=P(OC1=CCCCC1)(c1ccccc1)c1ccccc1 |  | -26.9% (inactive)
O=C1C2CCN(CC2)C1(CO)CO |  | 10.6% (inactive)
CCOC(=O)c1cccc(C2=C(CNC(=O)c3ccncc3)[C@H]3CC[C@@H](C2)N3Cc2ccccc2)c1 |  | -13.7% (inactive)
C[C@H]1CN([C@@H](C)CO)C(=O)CCCn2nncc2CO[C@H]1CN(C)C(=O)Oc1cccc2ccccc12 |  | 12.5% (inactive)
COc1cccc(C(=O)Nc2ccc(-c3cc(C(F)(F)F)nn3-c3ccccc3)cc2)c1 | 7.94 µM [GLP-1R form is constitutively active] (active) | 
COC(=O)C1=C(c2cccc(OCc3ccccc3)c2)C[C@@H]2CC[C@H]1N2C(=O)NCc1ccc(Br)cc1 | 12.6 µM (active) | 
COc1ccc(C(=O)C2CCCN(Cc3ccc(C)s3)C2)cc1OC (centres undefined) |  | -22.3% (inactive)
CCC(C)(O)C(=O)OC1C(=O)OC2CC3C(C)=CC(=O)C(O)C3(C)C3C4(O)OCC23C1C(C)C4O (centres undefined) |  | -71.9% (inactive)

Structure (SMILES) | Potency | activity change, negative = inhibition
C=C(C)C1(CCCC)C(=O)NC(=S)NC1=O |  | 2.43% (inactive)
COC(=O)C[C@H]1CC[C@H]2NC[C@@H](O)COC[C@@H]2O1 |  | 4.27% (inactive)
C[C@H]1CN([C@@H](C)CO)C(=O)CCCn2nncc2CO[C@H]1CN(C)C(=O)Oc1ccccc1 |  | 1.58% (inactive)
Cc1ccc(CN2CCCC(C(=O)c3ccc4c(c3)OCO4)C2)cc1C (centres undefined) | 11.2 µM (active) | 
COC(=O)C1=C(c2ccc(F)cc2OCc2ccccc2)C[C@@H]2CC[C@H]1N2C(=O)NCc1ccc(Cl)cc1 |  | 9.06% (inactive)
COc1ccc(C2C=C(C)Oc3c2c(=O)oc2ccccc32)cc1OC (centres undefined) |  | 18.2% (inactive)
O=C1C2(Cl)C3(Cl)C4(Cl)C(Cl)(Cl)C5(Cl)C3(Cl)C1(Cl)C5(Cl)C24Cl (centres undefined) | 4.47 µM (active) | 
c1ccc(N2Cc3ccccc3-n3nncc3C2)nc1 |  | 12.7% (inactive)
CC1([N+](=O)[O-])COP(=O)(Nc2ccc(F)cc2)OC1 (centres undefined) |  | 17.7% (inactive)
Clc1ccc(Cl)c(Oc2ccc(Oc3nc(Cl)ccc3Cl)cc2)n1 |  | 42% [at 38.3 µM, GLP-1R form is constitutively active] (inactive)
COC(=O)CN(CCCl)P1(=O)OCCCN1CCCl (centres undefined) |  | 13.7% (inactive)
CCOC(=O)CNC(=O)N1Cc2cc(N3CCCCC3)ccc2-n2nncc2C1 |  | 23.3% (inactive)
O=C(COC(=O)c1ccccc1)Nc1ccc(Cl)cc1C(=O)c1ccccc1 |  | 16.5% (inactive)
CC1=C(C(=O)Nc2ccccc2)S(=O)(=O)CCO1 | 10 µM (active) | 
COc1cc(-n2c(=S)[nH]c3ccc(C)cc3c2=O)c(Cl)cc1Cl | 12.6 µM (active) | 
Cc1ccc(S(=O)(=O)N(C)c2ccc(C(=O)NCC3(N(C)C)CCCCC3)cc2)cc1 | 3.16 µM [GLP-1R form is constitutively active] (active) | 
O=C(CCN1CCCCC1)NCC(=O)Nc1ccc(Br)cc1C(=O)c1ccccc1 |  | 0% (inactive)
C[C@]12CCCCC1=CC(=O)C1C2CC[C@@]2(C)C1C[C@@H](F)[C@@H]2O (some centres undefined) |  | 8.19% (inactive)
CCn1cc(CN2CCCC(C(=O)c3cccc(C(F)(F)F)c3)C2)cn1 (centres undefined) |  | -9.71% (inactive)
